Measured values reported in the supplement of paper PMC6555819.

Test system: PPARg:RXRa 270nM:90nM, anti-RXR (NR concentration 270 nM, RXRa partner concentration 90 nM)
Experiment: PBM binding z-score (relative to random genomic background probes); higher = stronger binding; sequences stand for … in GC…GCGATTGACAGCGTAGAATGAAGG
How it was run: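 Custom Agilent 4×180K protein-binding microarrays carried double-stranded probes, each with a 34-nt variable region. These regions held direct-repeat seeds, single-nucleotide variants, half-site ablations and random human genomic background sequences. Ligand-free nuclear receptor dimers were incubated on the arrays for 1 h, antibodies against each partner (one per run) detected binding, and scanned fluorescence was regression-normalized. Binding z-scores take the random background probes as reference.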

Sequence | PBM binding z-score
AGAATCAGGTTATTAAGATCAGGGAATTGCGGTC | 1.04
TCGAGTAGGTTAGGGGTATTCAGAATGGCGTCGA | 3.55
CCTACTGGGCCCTTCAGAGGTCATTGATCATATG | 1.95
GAGACTGGGGCAAAGCAGGTTACCATAAGGTTGG | 1.98
CCCACTGGGCCACGAAAGGTCATTGATTCAGTGA | 4.99
CCAGACAGGTGAGAAGGTCACTCAGCCTCGATTA | 3.07
ATCGAAAGCTCGTGAGGTGAGTATACAGAAAGGC | 0.00274
TCTAGTTGGTCAAAGGTCACACATTCGAAATGCG | 9.09
TAGCGTAGGTCAGATCGGGCCAGTATACGCTATA | 0.725
TCTGGTAGATCAAAGGTTAAGAAAGCCGAAGCCT | 6.52
CGTCCAAGGTCAAGGTCAGTCAAAGAGACTCGAA | 5.98
TCATATAGGTAAAGGTGAAAGTCGAACGATATGA | 4.55
ACAGACAGGTGAGTGAAGGCAACTCAGCTGGACG | -0.0793
AGAATGAGGTTATTAAGCTCAGGGAATTGCGGTC | 1.26
CGTCCAAGGTAAGCAGGTCAGTGAAAGCGACGTG | 0.427
ACTAGTTTGTCAGCTGAGGTCACACACAATTCGG | 2.21
TCTTGTAGATCAGCAGGTTCAGAAAGCTGGCCAA | 1.1
ACAGACAGGTGAGTGAAGGAAACTCAGCTGGACG | -0.724
TCTTGTAGATCAAAAGAGGTTAAGAAAGTGCGCT | 1.59
TTACCGAGGTGAAGGTCGTTGATCCCTCTGTAGA | 3.81
CCGAGTAGGTTATGAGGCATTCAGGCAACGGTGA | 2.22
CGAACTAGGTCATGCAGGACAGTGAATACATTGA | 6.21
